# FLuc inh – inhibitors of firefly (Photinus pyralis) luciferase; purified P. pyralis luciferase, luminescence, biochemical; Potency, µM (highest dose often 115 µM), hits mostly inhibitors; actives 2.5% (n = 76,000); AID 1347043; further: nearly all actives have a fitted effect of over 65% in size
# Target sequence (P08659 whole entry, looked up): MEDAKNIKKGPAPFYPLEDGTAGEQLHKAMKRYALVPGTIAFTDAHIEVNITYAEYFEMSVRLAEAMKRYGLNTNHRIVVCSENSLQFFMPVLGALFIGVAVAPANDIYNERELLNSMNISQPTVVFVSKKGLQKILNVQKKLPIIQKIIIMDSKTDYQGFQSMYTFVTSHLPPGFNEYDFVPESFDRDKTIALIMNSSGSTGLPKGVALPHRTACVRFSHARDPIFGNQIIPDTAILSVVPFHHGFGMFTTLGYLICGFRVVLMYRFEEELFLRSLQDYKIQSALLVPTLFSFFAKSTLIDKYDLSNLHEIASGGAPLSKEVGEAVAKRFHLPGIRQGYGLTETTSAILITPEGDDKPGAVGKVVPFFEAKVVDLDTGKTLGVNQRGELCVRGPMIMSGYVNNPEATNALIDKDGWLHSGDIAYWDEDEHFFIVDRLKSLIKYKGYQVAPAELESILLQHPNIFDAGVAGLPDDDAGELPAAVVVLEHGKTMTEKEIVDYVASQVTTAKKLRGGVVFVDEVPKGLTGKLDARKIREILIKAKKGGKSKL
#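 Luminescence read by CCD imaging after purified firefly luciferase (10nM final) was added to substrate buffer holding 10uM D-luciferin and 10uM ATP, pH 7.5, pre-dosed with compound.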
# NPR1 antag – blocks ANP-stimulated signaling of human Npr1 receptor | Potency, µM (highest dose often 46.3 µM), usual class: inhibitors | actives 1.6% (n = 76,000) | HEK293 hNpr1 GloSensor cGMP, ANP-stimulated luminescence | P16066; calls by dose curve; further: nearly all actives have a fitted effect of over 60% in size
#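 Compound pre-incubated 30 min at room temperature on GloSensor-loaded HEK293 cells stably carrying hNpr1 and the pGS-40F cGMP biosensor. Stimulation uses hNppA at 0.1 nM final; luminescence is taken at baseline and 20 min post-agonist.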
# HEK cytotox – kills HEK 293 cells | Potency, µM (titrated, usually from 115 µM), most hits filed as inhibitors | actives 6.6% (n = 94,000) | HEK 293 viability, ATP luminescence (CellTiter-Glo), 48-72 h; further: nearly all actives have a fitted effect of over 60% in size
#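 qHTS cytotoxicity; HEK 293, 250 cells/well; compound pinned; 48 or 72 hr, 37 degree Celsius, 5% CO2, 95% humidity; CellTiter-Glo, 10 min RT; luminescence (ATP).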
# GPT2 inhibitor – inhibitors of human GPT2 alanine aminotransferase; actives 0.25% (n = 100,000); Potency, µM (top dose mostly 57.7 µM), usual class: inhibitors; Q8TD30; Recombinant GPT2, coupled pyruvate oxidase/HRP Amplex Red fluorescence; further: nearly all actives have a fitted effect of over 60% in size
#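 Recombinant GPT2 (10ng/uL) with 250uM a-KG and 2mM L-alanine, 30 min at room temperature, in HEPES pH 7.5 buffer. Pyruvate detected by pyruvate oxidase/HRP/Amplex Red fluorescence after 30 min in the dark; AOA (50uM) as positive control.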
# NIH3T3 tox – NIH 3T3 cell cytotoxicity. Potency, µM (highest dose often 96.7 µM), usual class: inhibitors. actives 4.3% (n = 94,000). NIH 3T3 viability, CellTiter-Glo ATP luminescence, 48-72 h; further: nearly all actives have a fitted effect of over 55% in size
#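 Cytotoxicity was measured by CellTiter-Glo ATP luminescence after 48 or 72 h compound exposure at 37 °C. Mouse NIH 3T3 fibroblasts were seeded at 400 cells/well and dosed by 23 nL pin transfer.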
# A number is an active result; 0 = inactive; ? = inconclusive; - = not tested or not shown. Rows were chosen to be rich in hits. Some 10% of all compounds tested hit in one or more screens of this group. Unless noted, the call rests on the fitted dose curve; in most records, active means well fitted curve in the direction sought with a large enough effect; inconclusive means small, poorly fitted or top-dose-only effect, or another doubt; inactive means no such curve, though single readings can be large; an effect the other way counts as inactive or inconclusive.
SMILES,FLuc inh,NPR1 antag,HEK cytotox,GPT2 inhibitor,NIH3T3 tox
O=C(c1ccc(Cl)cc1)N1CCc2sc(C(=O)N3CCOCC3)cc2C1,0,0,?,0,?
CC(=O)Nc1ccc(C(=O)N2CCn3c(nnc3C3CCCN3)C2)cc1 (stereo not given),-,-,0,0,0
Cc1ccc(C2=NC3(CCN(C(=O)c4ccc(N(C)C)cc4)CC3)ON2)cc1,?,0,?,0,0
CC(C)NC(=O)N[C@H]1CCN2C(=O)c3cc(-c4ccccc4F)ccc3NC(=O)[C@@H]2C1,0,0,?,?,0
Cc1ccccc1CC(=O)N1CCCN(c2cc(-c3ccc(Cl)cc3)[nH]n2)CC1,0,0,?,?,?
CSc1ccc(-c2ccc3c(c2)C(=O)N2CCN(C(=O)CC(C)(C)C)C[C@@H]2C(=O)N3)cc1,0,0,35µM,0,?
CN(Cc1ccccn1)Cc1cccn1C,0,0,0,0,0
C1=C(c2nc(-c3ccncc3)cc3c2ccn3Cc2cccnc2)CCOC1,0,0,?,0,22µM
CCCN(C)C(=O)c1cc(-c2ccncc2)cn1Cc1ccccc1C,0,0,?,0,?
CC1(C)[C@H](Cc2cc(COc3ccccc3)on2)C[C@@H]1NC(=O)C1CCC1,0,?,35.5µM,0,?
Cc1ccccc1C(=O)N1CCCC1C(=O)N1CCC(N2CCOCC2=O)CC1 (stereo not given),-,-,0,0,0
CN1CCOc2c(C(=O)NCCc3cnc[nH]3)cc(-c3cccc4[nH]ccc34)cc21,?,0,?,0,89µM
O=C(C1CC1)N1CCCN(c2ccc3nnc(-c4ccccc4)n3n2)CC1,-,-,0,-,0
Cc1cccc2nc(C(=O)N3CCC4(CC3)CC(c3ccccc3)CN(C)C4)cn12 (stereo not given),0,0,?,0,0
C#CCNC(=O)C1CCCN1Cc1ccc(-c2cc(C)cc(C)c2)cc1 (stereo not given),-,-,45µM,0,?
O=C(C1CCCN([S+](=O)([O-])c2cccs2)C1)N1CCC(N2Cc3cccn3C2=O)CC1 (stereo not given),-,-,?,0,?
CC(C)c1noc([C@@H]2C[C@H]3C(=O)NCCCCCCN(C(=O)COc4ccccc4)[C@H]3C2)n1,0,0,0,0,0
COc1ccccc1-c1cccc(C(=O)N2CCC[C@H]2C(=O)NCc2ccc(F)cc2F)c1,-,-,?,0,?
CC(C)C[C@H](CO)NC(=O)C[C@@H]1c2nc(NC(=O)CC(C)(C)C)sc2C[C@@H]2[C@](C)(CO)[C@H](O)CC[C@]21C,0,0,0,0,0
COc1ccc(C(=O)N[C@@H]2CN(Cc3ccccc3)C[C@H]2CN(C)C)cn1,-,-,?,0,32µM
O=C(Nc1cccnc1)c1ccnc(-c2nnc3ccc(Nc4ccccc4)nn23)c1,0,0,?,0,?
CSc1ccc(-c2noc(-c3ncn4c3COC(c3ccc(F)cc3)C4)n2)cc1 (stereo not given),0,0,32µM,0,25µM
CC(C)Cc1cc(C[C@@H]2C[C@H](NC(=O)c3ccco3)C2(C)C)no1,0,0,71µM,0,?
Cc1noc(C)c1-c1cc2cc(C(C)C)oc2c(-c2ccc(CO)cc2)n1,0,0,?,0,?
Cc1ccc(Nc2ccnc(N3CCC(NC(=O)c4ccccc4Cl)CC3)n2)cc1,-,-,44.7µM,0,39.8µM
SMILES,FLuc inh,NPR1 antag,HEK cytotox,GPT2 inhibitor,NIH3T3 tox
O=C(Cc1ccc(F)cc1)N1CCCC(C(=O)N2CCC(c3nc4ccncc4[nH]3)C2)C1 (stereo not given),-,-,0,0,0
CC1CCCN(C(=O)CN2CCCc3nc(-c4ccccc4)ncc3C2=O)C1 (stereo not given),0,0,79µM,0,0
CNc1nccc(N2CCC(CC(=O)N3CCN(c4cccc(OC)c4)CC3)CC2)n1,0,?,25µM,0,?
c1cc(-c2cc(-c3ccncc3)c3cncn3c2)c2[nH]ccc2c1,?,0,100µM,0,39.8µM
COc1ccc(-c2nn(-c3ccccc3C)cc2CN2CCCC2c2nonc2C)cc1F (stereo not given),0,0,?,0,0
COc1ccc(-c2cc(N3CCCN(C(=O)C4CCCC4)CC3)n[nH]2)cc1,?,0,?,?,0
CN1C(=O)C2(CCN(Cc3ccnn3C)C2)c2ccccc21 (stereo not given),0,0,0,0,0
Cc1ccc(Nc2ccnc(N3CC4CCC(C3)N4CC(F)(F)F)n2)cc1,-,-,39.8µM,?,28.2µM
O=C(Nc1cccnc1)[C@@H]1C[C@H](c2ccc(F)cc2)N(Cc2ccccc2Cl)C1,0,0,40µM,0,45µM
COc1cc(Nc2nc(-c3ccccc3)no2)cc(OC)c1OC,31.6µM,0,?,0,?
O=C(CN1CCCC1)N[C@H]1CC[C@H](Nc2nccc(-c3cccnc3)n2)C1,0,0,45µM,0,?
Cc1cc(C)cc(-c2ccc(CN3CCCC3C(=O)N3CCN(Cc4ccccc4)CC3)cc2)c1 (stereo not given),-,-,20µM,0,13µM
Cc1ccsc1C(=O)N1CCC(n2cc(-c3nc(-c4ccccc4)no3)nn2)CC1,0,?,40µM,0,0
CCn1cc(CN(C)C(=O)c2cc(-c3ccc(OC)cc3)cn2CC)c(C)n1,40µM,?,35µM,?,?
CCn1c2c(c(=O)n1Cc1ccccc1)CCN(C(=O)c1cccc(C#N)c1)C2,0,0,0,0,?
CCN1c2cc(C(=O)Nc3cccc(F)c3)ccc2C(=O)N2CCCCC21 (stereo not given),?,0,?,0,?
O=C(NCCCN1CCCC1=O)c1ccc(-c2ccc(N3CCSCC3)nc2)cc1,39.8µM,?,?,0,?
O=C(NCc1cccs1)C1CCCN(Cc2cccc(-c3cccs3)c2)C1 (stereo not given),-,-,44.7µM,0,39.8µM
COCCCn1c(=O)c(C(=O)N2CCN(C(=O)c3cccc(OC)c3)CC2)nc2cccnc21,-,-,0,0,0
O=C(Nc1cccc(-c2nnc3n2CCCC3)c1)C1CCCC1,0,0,0,0,0
F[C@@H]1CN(Cc2ccnc3ccccc23)C[C@@H]1OCc1nc2ncccc2[nH]1,0,0,?,0,?
CC(=O)NC1(C)CCCN(Cc2cccc(-c3ccc4c(ccn4C)c3)c2)C1 (stereo not given),?,?,56µM,0,79µM
O=C(O)CCn1ncc2cc(OCC3CCN(C(=O)CCC(F)(F)F)CC3)ccc21,0,0,0,0,13µM
